Screen size: about 360,000 compounds; about 11,000 (3.1%) were called active. Roughly 2% stayed inconclusive and do not appear here. Shown is part of a subset that was picked to be rich in actives. Values without a mark were called inactive. Rule as the data show it: active = fluorescence intensity above about 16000; inconclusive = no clear call, values can overlap the other calls; inactive = below that.

This assay is described as follows: counter-screen for toxin protease inhibitors: compound fluorescence, primary screen, artefact control for toxin protease inhibitor project, biochemical, multiplex microsphere, HTS (AID 624483). The settings on record: compound autofluorescence counterscreen, microsphere flow cytometry; stronger effect = higher value.
As to `Cc1ccccc1N1CCN(S(=O)(=O)c2ccc3ccccc3c2)CC1`, the fluorescence intensity was 4580.

For the compound `N#CC1=C(N)Oc2cc(O)ccc2C1C1CCCCC1` (stereo not drawn), the fluorescence intensity was 4810.

Take `CC(C)(C)NS(=O)(=O)c1ccc(NC(=O)NC2CCCCC2)cc1`: the fluorescence intensity was 17000 (active).

Consider `CC(C)Cn1c(CN(Cc2ccccc2)Cc2ccccc2)nc2c1c(=O)n(C)c(=O)n2C`, for which the fluorescence intensity was 5910.

Turning to `CCc1ccc(Nc2n[n+](-c3ccccc3)c(-c3cccc(Cl)c3Cl)s2)cc1`, the fluorescence intensity is 4300.

As for `Cc1ccc(CNC(=O)c2cc(-c3ccccc3C)n(CC3CC(c4cccc([N+](=O)[O-])c4)=NO3)n2)cc1` (stereo not drawn), the fluorescence intensity was 4220.

Take `C[C@@H]1CC2=C(C(=O)OC(C)(C)O2)[C@@H](C2CC2)O1`: the fluorescence intensity was 5730.

With `COc1ccc(C(=O)Nc2cc(S(=O)(=O)N3CCCC3)ccc2Cl)cc1`, the fluorescence intensity was 3660.

With `CCCCCOC(=O)C1=C(C)Nc2nnnn2C1c1ccc(OC)c(OC)c1OC` (stereo not drawn), the fluorescence intensity was 21200 (active).

For the compound `Cc1ccc(-c2nn(-c3ccccc3)cc2C(=O)NCCCN2CCCC2=O)cc1`, the fluorescence intensity is 4630.

Consider `O=C(Nc1ccccc1)c1ccc2nsnc2c1`, for which the fluorescence intensity was 16300 (active).

As for `O=C(c1ccco1)N1CCN(C(=O)C2c3ccccc3Oc3ccccc32)CC1`, the fluorescence intensity is 10300.

For `Cc1ccc(NC(=O)c2oc(=O)c3ccccc3c2-c2ccccc2)c(C)c1`, the fluorescence intensity was 2070.

Take `CCOC(=O)N/N=C1\CC(C)S(=O)(=O)c2ccc(Cl)cc21` (stereo not drawn): the fluorescence intensity is 3940.

For `CC1Cc2[nH][nH]c(=O)c2C(C2CC2)O1` (stereo not drawn), the fluorescence intensity is 6380.

As to `Cc1ccc(S(=O)(=O)c2ccc(Cl)cc2)cc1S(=O)(=O)NC(C(=O)O)C(C)C` (stereo not drawn), the fluorescence intensity was 1970.

As to `NC(=O)Nc1cccc(C(F)(F)F)c1`, the fluorescence intensity is 23300 (active).

Consider `CCCOc1ccc(C2NC(=O)NC(c3ccccc3)=C2C(C)=O)cc1OCC` (stereo not drawn), for which the fluorescence intensity is 16800 (active).

For `Oc1cc2c(cc1CN1CCN(c3ccccc3)CC1)OCO2`, the fluorescence intensity is 5830.

For `CC(C)(C)NC(=O)NC(=O)COC(=O)Cc1c(F)cccc1Cl`, the fluorescence intensity was 4470.

With `COc1ccc(OC)c(NC(=O)N[C@H](Cc2ccccc2)C(=O)NN)c1`, the fluorescence intensity is 5710.

With `CCOC(=O)CC1=C(C(=O)OCC)C2(C(=O)N1)C(C(=O)OC)=C(N)Oc1ccccc12` (stereo not drawn), the fluorescence intensity is 4280.

Take `Cc1nn(Cc2ccc(C(=O)N3N=C(C(F)F)CC3(O)C(F)F)cc2)c(C)c1[N+](=O)[O-]` (stereo not drawn): the fluorescence intensity is 20600 (active).

For `CN(CC(=O)Nc1ccccc1Cl)C(=O)COc1cccc2c1OC(C)(C)C2`, the fluorescence intensity was 5770.

On to `COC(=O)[C@]12CCCCC=C1N(Cc1cccc3ccccc13)C(=O)[C@H](CC(=O)N1CCOCC1)C2`, for which the fluorescence intensity is 4200.

On to `O=C(NCCS(=O)(=O)N1CCN(c2ccccc2)CC1)c1cc(=O)c2ccccc2o1`, for which the fluorescence intensity is 2940.

As to `CCOC(=O)C1=C(C)NC(C)=C(C(=O)OCC)C1C1=COCCO1`, the fluorescence intensity is 5040.

In the case of `O=C(c1cccs1)N1CCCC(c2nc(-c3ccc(F)cc3)no2)C1` (stereo not drawn), the fluorescence intensity was 11100.

Turning to `O=Cc1c(NCCCN2CCCC2=O)c2ccccc2[nH]c1=O`, the fluorescence intensity is 3940.

As for `O=C1CCCC2=C1C(c1cccs1)n1nc(SCc3ccccc3)nc1N2` (stereo not drawn), the fluorescence intensity is 23700 (active).

In the case of `Cc1cc(C)n(-c2nc(C(F)(F)F)nc3ccccc23)n1`, the fluorescence intensity was 3100.

As to `NC(=O)CSc1nnc(NC(=O)c2ccc(Br)o2)s1`, the fluorescence intensity was 5930.

In the case of `COc1ccc(C(C)=O)cc1COc1ccc(Cl)c(C)c1`, the fluorescence intensity was 5920.

For `CC(C)c1nc(-c2ccccn2)no1`, the fluorescence intensity was 21700 (active).

In the case of `O=C(CC[C@H]1O[C@@H](n2ccc(=O)[nH]c2=O)[C@H](O)[C@@H]1O)N[C@H](Cc1ccccc1)C(=O)NCc1ccco1`, the fluorescence intensity is 4020.

In the case of `O=C(COC(=O)c1ccccc1C(=O)c1ccccc1)c1ccco1`, the fluorescence intensity was 23700 (active).

For `O=C(CC(=O)c1cccnc1)c1ccccc1`, the fluorescence intensity was 3800.

For `O=c1[nH]cccc1-c1nc2ccccc2n1Cc1ccc(Cl)cc1`, the fluorescence intensity was 4020.

As for `CC1(C)CC(N(Cc2ccccc2)C(=O)Cc2ccccc2)CCO1` (stereo not drawn), the fluorescence intensity was 4030.

For the compound `O=C(NCCS(=O)(=O)N1CCN(c2ccc(F)cc2)CC1)c1ccc2c(c1)OCO2`, the fluorescence intensity was 4110.

`O=C(Nc1ccc(S(=O)(=O)N2CCc3ccccc3C2)cc1)c1ccccc1`: the fluorescence intensity was 22600 (active).

For the compound `CCOc1ccc(C(=O)Nc2cccc(SC)c2)cc1`, the fluorescence intensity was 2060.

As for `COc1cccc(-c2cnc(C(O)c3ccccc3OC)[nH]2)c1` (stereo not drawn), the fluorescence intensity was 4140.

Take `CCOC(=O)c1cc2cc(C)ccc2[nH]1`: the fluorescence intensity was 4370.

`COc1cc(C2C(C(=O)OCCC#N)=C(C)NC3=C2S(=O)(=O)c2ccccc23)cc(OC)c1OC` (stereo not drawn): the fluorescence intensity is 9630.

Take `CCOC(=O)C1C(=O)NC(N2CCN(c3ccccc3)CC2)=NC1c1ccco1` (stereo not drawn): the fluorescence intensity is 23400 (active).

For `COCCCn1cc(CN2CC(N(C)C)CS2(=O)=O)nn1` (stereo not drawn), the fluorescence intensity was 4380.

Regarding `CCOC(=O)CSc1nc2c(sc(=S)n2CCc2ccccc2)c(=O)n1Cc1ccco1`, the fluorescence intensity is 16400 (active).

As to `CN(CC1CCCN(CCc2cccc(C(F)(F)F)c2)C1)C(=O)c1ccc2nc[nH]c2c1` (stereo not drawn), the fluorescence intensity is 5960.

As for `CCOC(=O)c1ccc(N2C(=O)CC(N3CCC(C(=O)OCC)CC3)C2=O)cc1` (stereo not drawn), the fluorescence intensity is 2510.

For the compound `Cc1ccccc1SCC(=O)OCC(=O)N1CC(=O)Nc2ccccc21`, the fluorescence intensity was 3940.

For `COc1ccc(CCNc2nc(C)cc(C)n2)cc1OC`, the fluorescence intensity was 3430.

In the case of `Cc1ccc(NC(=O)Nc2ccc3oc(C)nc3c2)cc1`, the fluorescence intensity was 4170.

With `Nc1nnnn1/N=C/c1cccs1`, the fluorescence intensity is 21800 (active).

For `COC(=O)c1ccc(CN2C(=O)C(Cc3ccccc3)ON=C2c2ncccc2C)o1` (stereo not drawn), the fluorescence intensity is 4970.

As for `CCn1c2ccccc2c2cc(NC(=O)C/C(C)=N/NC(=O)c3ccccc3N)ccc21`, the fluorescence intensity is 23100 (active).

With `NNc1nc2c(Cl)cccc2s1`, the fluorescence intensity was 6940.

With `COC(=O)[C@]1(Cc2ccccc2)N[C@H](CN(C)S(=O)(=O)c2ccc(F)cc2)[C@@H]2C(=O)N(Cc3ccccc3)C(=O)[C@@H]21`, the fluorescence intensity is 2850.

For the compound `Cc1cccc(C(=O)OCC(=O)Nc2sccc2C(N)=O)c1C`, the fluorescence intensity is 3570.

Turning to `CCN(CCN(C)C)C(=O)c1ccc2nc(C)c(N(C)C(=O)CCc3ccccc3)n2c1`, the fluorescence intensity was 3720.

Consider `CC(=O)Nc1ccc(NC(=O)CSCc2cnn(-c3ccccc3)c2-n2cccc2)cc1`, for which the fluorescence intensity was 21800 (active).

As to `CC1(C(=O)NS(=O)(=O)c2cccc(F)c2)CCN1C(=O)Cc1cc(F)ccc1F` (stereo not drawn), the fluorescence intensity was 3880.

Regarding `CC(C)(O)C#Cc1ccc(CNC[C@H]2O[C@@H](n3cnc4c(=O)[nH]c(N)nc43)[C@H](O)[C@@H]2O)s1`, the fluorescence intensity was 6310.

As for `COc1cc(C(=O)NN(CCC#N)C2=NS(=O)(=O)c3ccccc32)cc(OC)c1OC`, the fluorescence intensity was 4420.

Regarding `O=C(CCC(=O)OCc1ccc(Cl)cc1)Nc1ccccc1`, the fluorescence intensity was 2700.

Regarding `CN(CCO)C(=O)c1nc[nH]c1C(=O)N(C)Cc1ccccc1`, the fluorescence intensity is 6070.

As for `Cc1ccc(S(=O)(=O)N(CC(O)CN2CCCCC2)c2cccc([N+](=O)[O-])c2)cc1` (stereo not drawn), the fluorescence intensity is 3000.

As to `c1ccc(C2CNCc3c2ccc2ccccc32)cc1` (stereo not drawn), the fluorescence intensity was 10400.

As for `CC(C)(C)NC(=O)C(=O)NCc1ccncc1`, the fluorescence intensity was 2060.

Regarding `Nc1nc2c(Br)ccc(Br)c2cc1C(=O)NCCc1ccccc1`, the fluorescence intensity is 6050.

Consider `Cc1ccc(C(C)NC(=O)Cn2nc(C)c([N+](=O)[O-])c2C)cc1` (stereo not drawn), for which the fluorescence intensity is 8570.

Take `COc1cc(NC(=O)C2=CC(c3ccco3)=NS(=O)(=O)N2C)cc(OC)c1OC`: the fluorescence intensity was 4170.

Take `c1ccc2c(C[n+]3csc4ccccc43)cccc2c1`: the fluorescence intensity was 24500 (active).

On to `COc1ccccc1CN1CCCC(N2CCN(c3ccc(F)cc3)CC2)C1` (stereo not drawn), for which the fluorescence intensity was 4030.

Consider `CCS(=O)(=O)Nc1ccc(C2=NN(S(=O)(=O)c3ccc(F)cc3)C(c3ccco3)C2)cc1` (stereo not drawn), for which the fluorescence intensity is 17100 (active).

Take `O=C1Nc2ccccc2NC(c2ccc3c(c2)OCO3)=C1N(Cc1ccc(F)cc1)C(=O)c1ccco1`: the fluorescence intensity was 5250.

Consider `O=C(Nc1ccc2c(c1)OCCO2)C1c2ccccc2OCC(=O)N1Cc1ccccn1` (stereo not drawn), for which the fluorescence intensity was 5110.

In the case of `COc1ccc(C(C#N)N2N=C(C)CC2(C)C)cc1` (stereo not drawn), the fluorescence intensity was 4130.

For `CC(=O)C1=C(O)C(=O)N(c2ccc(S(N)(=O)=O)cc2)C1c1ccccc1F` (stereo not drawn), the fluorescence intensity was 2660.

Take `O=S(=O)(NC1CCCCC1N1CCC(O)CC1)c1ccc(Cl)cc1` (stereo not drawn): the fluorescence intensity was 38100 (active).

Regarding `CC(C)C1Cc2[nH][nH]c(=O)c2C(c2ccc(Cl)cc2)O1` (stereo not drawn), the fluorescence intensity is 5700.

For the compound `Cc1cnc(NC(=O)C2CCCC2)s1`, the fluorescence intensity was 3280.

With `CC(=O)Nc1ccc(S(=O)(=O)NCCc2ccccc2)cc1`, the fluorescence intensity is 11200.

For `CCOC(=O)CN(C(=O)CN1CCOCC1)c1ccc(Br)cc1`, the fluorescence intensity is 16500 (active).

Regarding `CCCOn1c(-n2nc(C)cc2C)nc2ccccc2c1=O`, the fluorescence intensity is 23500 (active).

Regarding `CC1(C(=O)NS(=O)(=O)c2cccc(F)c2)CCN1C(=O)c1cccc2ccccc12` (stereo not drawn), the fluorescence intensity is 2920.

For `Cc1ccsc1-c1cc(C(=O)O)c2c(ccc3ccccc32)n1`, the fluorescence intensity is 3620.

As for `O=C(NCc1ccc(F)cc1)c1cc(C2CCCCN2C(=O)c2ccccn2)on1` (stereo not drawn), the fluorescence intensity is 4420.

`NC(Cc1ccc(F)cc1)c1csc(Nc2nncc3ccccc23)n1` (stereo not drawn): the fluorescence intensity is 3900.

For `COC(=O)C1=CN(C)C=C(C(=O)OC)C1c1ccc(Cl)cc1Cl`, the fluorescence intensity was 3960.

On to `CCOC(=O)N1CCC(NC(=O)CCc2cn(C)c3ccccc23)CC1`, for which the fluorescence intensity was 22900 (active).

`COc1ccc(O)c(/C=N/N=C/c2cccc([N+](=O)[O-])c2)c1`: the fluorescence intensity was 3450.

`O=C(CSc1nnc(-c2cnccn2)n1Cc1ccco1)c1ccc(Cl)c(Cl)c1`: the fluorescence intensity is 9950.

Take `Cc1ccc(C(NC(=O)C2CCN(CCOc3ccc(Cl)cc3Cl)CC2)c2ccccn2)cc1` (stereo not drawn): the fluorescence intensity was 3690.

`COCCNC(=O)c1ccc(Cn2c(SCC(=O)NCC3CCCO3)nc3ccc(Br)cc3c2=O)cc1` (stereo not drawn): the fluorescence intensity was 5480.

With `CCCCC(=O)Nc1ccc(C(=O)NCCCn2ccnc2)cc1`, the fluorescence intensity was 10500.

Consider `O=C(NC1(C(F)(F)F)NC(=O)N(Cc2cccnc2)C1=O)c1ccccc1Cl` (stereo not drawn), for which the fluorescence intensity is 21200 (active).

Regarding `COc1ccccc1Cc1c(-c2ccc(Cl)cc2)nc2c3ccccc3ccn12`, the fluorescence intensity is 6870.

The values are drawn from PubChem BioAssay AID624483 (NMMLSC, 2012).
